Eight compounds from PubChem BioAssay (NCI) can be followed below.

Experiment in all cases: NCI-60 one-dose screen, 48 h (100 = growth as untreated, 0 = no growth, -100 = all killed)
In one test the test system is DU-145 prostate. Particulars: 10 µM unless noted.
The subject of the next test is K-562 leukemia. The following applies: 10 µM unless noted.
The subject of a further test is MALME-3M melanoma. Particulars: 10 µM unless noted.
The subject of the next test is MDA-MB-231 breast. The following applies: 10 µM unless noted.
The subject of a further test is RXF 393 renal. The following applies: 10 µM unless noted.
A further test deals with SF-268 CNS. Particulars: 10 µM unless noted.
The next test has as its system SF-295 CNS. The following applies: 10 µM unless noted.
In the next test the test system is SF-539 CNS. The following applies: 10 µM unless noted.
The subject of the next test is UACC-257 melanoma. Particulars: 10 µM unless noted.
A further test relates to M14 melanoma. The following applies: 10 µM unless noted.
The next test deals with HCT-15 colon. Particulars: 10 µM unless noted.
The test system of another test is HT29 colon. The following applies: 10 µM unless noted.
In the next test the test system is SNB-75 CNS. The following applies: 10 µM unless noted.
The next test concerns SNB-19 CNS. Particulars: 10 µM unless noted.
In the next test the test system is U251 CNS. The following applies: 10 µM unless noted.
The next test has as its system PC-3 prostate. The following applies: 10 µM unless noted.
In a further test the test system is UACC-62 melanoma. Particulars: 10 µM unless noted.
Another test has as its system LOX IMVI melanoma. Particulars: 10 µM.
The next test relates to SK-MEL-28 melanoma. The following applies: 10 µM unless noted.
The next test relates to SK-MEL-5 melanoma. The following applies: 10 µM unless noted.

Values joined by “and” are separate entries in the source; they are usually repeats but may differ in a detail not shown here. Identical values can stand only once. About 83,000 compounds went through this panel and 20% of them were active in at least one assay; those are over-represented in the sample as a whole.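 The test compound was applied at a single concentration to cells in 96-well plates for 48 hours, and percent growth was recorded.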 More than one record can exist for a structure, and the calls need not agree. Active and inactive are the calls of the source. The calls were made as follows: active = growth percent below 10; inactive = the rest.

Consider `O=C(Nc1cccc(C(F)(F)F)c1)Oc1ccc(Cl)c2cccnc12`, for which the growth in the test on DU-145 prostate was 39.6% (inactive); in the test on K-562 leukemia, 16.2% (inactive); with MALME-3M melanoma, -2.66% (active); with MDA-MB-231 breast, 22.7% (inactive); in the test with RXF 393 renal, 68.6% (inactive); with SF-268 CNS, 15.1% (inactive). In addition, the growth in the test on SF-295 CNS is 4.11% (active); in the test on SF-539 CNS, 50.9% (inactive); in the test on UACC-257 melanoma it was -60% (active); with M14 melanoma, 24.9% (inactive); in the test with HCT-15 colon it was 2.21% (active); with HT29 colon, 74.3% (inactive). Besides, the growth in the test with SNB-75 CNS was 65.9% (inactive); in the test on SNB-19 CNS, 46.1% (inactive); in the test with U251 CNS, 9% (active); in the test on PC-3 prostate, -40.1% (active); in the test with UACC-62 melanoma, 32.4% (inactive); in the test with LOX IMVI melanoma, 2.8% (active). The growth with SK-MEL-28 melanoma is 58.3% (inactive).
With `CCCCCCCCCCCC1=NCCCN1CCCC`, the growth with DU-145 prostate is 103% (inactive); in the test with K-562 leukemia, 80.3% (inactive); in the test on MALME-3M melanoma it was 106% (inactive); in the test on MDA-MB-231 breast it was 78.8% (inactive); in the test on RXF 393 renal, 122% (inactive); with SF-268 CNS it was 101% (inactive). Besides, the growth was 101% (inactive) with SF-295 CNS; 110% (inactive) in the test on SF-539 CNS; 92.3% (inactive) in the test with UACC-257 melanoma; 100% (inactive) with M14 melanoma; 91.7% (inactive) with HCT-15 colon; 86.1% (inactive) with HT29 colon. Moreover, the growth is 102% (inactive) in the test on SNB-75 CNS; 101% (inactive) in the test with SNB-19 CNS; 89.1% (inactive) with PC-3 prostate; 95.8% (inactive) in the test on SK-MEL-5 melanoma; 96.7% (inactive) in the test on UACC-62 melanoma; 77.1% (inactive) with LOX IMVI melanoma.
Turning to `NC1=C(Br)C(=O)c2ncccc2C1=O`, the growth in the test on DU-145 prostate is -57.8% (active); in the test with K-562 leukemia, -44.2% (active); in the test with MALME-3M melanoma, -85.9% (active); in the test with MDA-MB-231 breast, 19.2% (inactive); in the test on RXF 393 renal it was 13.5% (inactive); in the test with SF-268 CNS, -43.9% (active). The growth was -84.3% (active) with SF-295 CNS; -91.5% (active) in the test on SF-539 CNS; -58.4% (active) in the test with UACC-257 melanoma; -88.7% (active) with M14 melanoma; 2.56% (active) in the test on HCT-15 colon; 49.1% (inactive) in the test with HT29 colon. Moreover, the growth in the test on SNB-75 CNS was -84.2% (active); in the test with SNB-19 CNS, -86.7% (active); in the test on U251 CNS, -82.2% (active); in the test with PC-3 prostate, 11.9% (inactive); in the test with SK-MEL-5 melanoma, -98.3% (active); in the test on UACC-62 melanoma, -96.3% (active). In addition, the growth is -71.2% (active) with LOX IMVI melanoma and -87.4% (active) with SK-MEL-28 melanoma.
Turning to `O=C(c1ccccc1)c1cc2ccccc2oc1=O`, the growth is 114% (inactive) in the test on DU-145 prostate; 111% (inactive) in the test with K-562 leukemia; 90.4% (inactive) in the test with MALME-3M melanoma; 79.5% (inactive) with MDA-MB-231 breast; 90% (inactive) in the test with RXF 393 renal; 101% (inactive) in the test with SF-268 CNS. Moreover, the growth is 113% (inactive) in the test with SF-295 CNS; 116% (inactive) in the test with SF-539 CNS; 96.9% (inactive) in the test on UACC-257 melanoma; 104% (inactive) in the test with M14 melanoma; 108% (inactive) in the test on HCT-15 colon; 113% (inactive) with HT29 colon. In addition, the growth with SNB-75 CNS was 71.8% (inactive); with SNB-19 CNS, 97.4% (inactive); in the test with U251 CNS, 90.2% (inactive); with PC-3 prostate, 72.3% (inactive); in the test on UACC-62 melanoma, 93.4% (inactive); with LOX IMVI melanoma, 89.8% (inactive). The growth in the test on SK-MEL-28 melanoma was 119% (inactive).
Take `OC(c1cc(-c2ccc(C(F)(F)F)cc2)nc(C(F)(F)F)c1)C1CCCCN1` (centres undefined): the growth was -16.1% (active) and -94.1% (active) and 32.1% (inactive) in the test with DU-145 prostate; -47.5% (active) and -65.5% (active) and -27.9% (active) in the test with K-562 leukemia; 22% (inactive) and -88.6% (active) and 60.1% (inactive) in the test with MALME-3M melanoma; -57.8% (active) and -85.1% (active) and -19% (active) with MDA-MB-231 breast; -94.4% (active) and -93% (active) and 39% (inactive) with RXF 393 renal; -42.1% (active) and -39.4% (active) and 29.8% (inactive) in the test on SF-268 CNS. Further, the growth in the test with SF-295 CNS is 188% (inactive); in the test on SF-539 CNS, -41.7% (active) and -76.5% (active) and 40.2% (inactive); in the test with UACC-257 melanoma, -68.6% (active) and 68.3% (inactive) and -8.76% (active); with M14 melanoma, -77% (active) and -84.3% (active) and -76.6% (active); in the test on HCT-15 colon, -36.1% (active) and -65.7% (active) and 14.6% (inactive); in the test with HT29 colon it was -49.8% (active) and -67.9% (active) and -54.8% (active). The growth was 18.6% (inactive) and -18% (active) and 46.3% (inactive) with SNB-75 CNS; 33.4% (inactive) and 37% (inactive) and 53.7% (inactive) in the test with SNB-19 CNS; -89% (active) and -95.4% (active) and -62% (active) with U251 CNS; -29.2% (active) and -43.2% (active) and 17% (inactive) in the test with PC-3 prostate; 0.644% (active) and -95.1% (active) and 69.5% (inactive) with UACC-62 melanoma; -55.2% (active) and -97.5% (active) and -80.7% (active) in the test with LOX IMVI melanoma. For the same compound, the growth with SK-MEL-28 melanoma was -76.1% (active) and -93.1% (active) and 45.2% (inactive).
As to `O=C(Cc1ccccc1)C(F)(F)F`, the growth was 103% (inactive) in the test on DU-145 prostate; 94.5% (inactive) in the test on K-562 leukemia; 99.4% (inactive) in the test on MALME-3M melanoma; 96.5% (inactive) in the test with MDA-MB-231 breast; 104% (inactive) with RXF 393 renal; 98.9% (inactive) in the test on SF-268 CNS. In addition, the growth in the test on SF-295 CNS was 101% (inactive); in the test on SF-539 CNS it was 97% (inactive); in the test on UACC-257 melanoma it was 18.1% (inactive); with M14 melanoma, 99.6% (inactive); in the test with HCT-15 colon, 107% (inactive); in the test on HT29 colon it was 112% (inactive). The growth with SNB-75 CNS is 92.4% (inactive); in the test with SNB-19 CNS it was 109% (inactive); in the test on U251 CNS, 97.8% (inactive); with PC-3 prostate, 96.3% (inactive); in the test with UACC-62 melanoma it was 104% (inactive); with LOX IMVI melanoma, 96.5% (inactive). The growth in the test with SK-MEL-28 melanoma is 99.2% (inactive).
`Nc1ccc(C(=O)/C=C/c2ccccc2)cc1`: the growth is 62.1% (inactive) with DU-145 prostate; 14.3% (inactive) in the test on K-562 leukemia; 93.9% (inactive) in the test on MALME-3M melanoma; 98.2% (inactive) in the test on MDA-MB-231 breast; 104% (inactive) in the test on RXF 393 renal; 85.8% (inactive) in the test with SF-268 CNS. Besides, the growth in the test with SF-295 CNS was 101% (inactive); in the test with SF-539 CNS it was 102% (inactive); with UACC-257 melanoma it was 108% (inactive); with M14 melanoma, 80.4% (inactive); in the test with HCT-15 colon, 87% (inactive); in the test on HT29 colon it was 96.5% (inactive). Moreover, the growth was 104% (inactive) in the test with SNB-75 CNS; 91.3% (inactive) in the test on SNB-19 CNS; 91.8% (inactive) in the test with U251 CNS; 74.1% (inactive) with PC-3 prostate; 102% (inactive) with SK-MEL-5 melanoma; 97% (inactive) with UACC-62 melanoma. The growth in the test on LOX IMVI melanoma is 84.9% (inactive); in the test on SK-MEL-28 melanoma, 113% (inactive).
In the case of `CC(=O)N1CC(=O)NC1=S`, the growth was 105% (inactive) in the test with DU-145 prostate; 97.4% (inactive) in the test on K-562 leukemia; 95% (inactive) in the test on MALME-3M melanoma; 98.3% (inactive) with MDA-MB-231 breast; 104% (inactive) in the test with RXF 393 renal; 98.2% (inactive) in the test with SF-268 CNS. In addition, the growth in the test on SF-295 CNS was 102% (inactive); with SF-539 CNS, 101% (inactive); in the test on UACC-257 melanoma it was 90.4% (inactive); with M14 melanoma, 95.1% (inactive); in the test on HCT-15 colon, 99.9% (inactive); with HT29 colon, 106% (inactive). In addition, the growth was 89.2% (inactive) in the test on SNB-75 CNS; 101% (inactive) with SNB-19 CNS; 94.8% (inactive) in the test with U251 CNS; 97.9% (inactive) in the test on PC-3 prostate; 103% (inactive) in the test on SK-MEL-5 melanoma; 96.1% (inactive) in the test on UACC-62 melanoma. Further, the growth in the test with LOX IMVI melanoma is 98.5% (inactive); in the test with SK-MEL-28 melanoma, 108% (inactive).
